High-throughput results deposited in PubChem BioAssay by National Center for Advancing Translational Sciences (NCATS).
DT40 TDP1 no CPT: qHTS for Inhibitors of human tyrosyl-DNA phosphodiesterase 1 (TDP1): qHTS in cells in absence of CPT; DT40 Tdp1-/- hTDP1 cells, no CPT, ATP luminescence, 48 h; Potency, µM (top dose mostly 46.2 µM), for the others: at the highest dose activity change, negative = growth inhibition, most hits filed as inhibitors; actives 15% (n = 420,000); AID 686978, 2013; note: potency is the fitted concentration of half-maximal effect; nearly all actives have a fitted effect of over 55% in size
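Stably hTDP1-transfected Tdp1-null chicken DT40 cells were treated with library compounds minus camptothecin and grown for at least 48 hr at 37 °C, after which cellular ATP was quantified by luminescence.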
TDP1 cell CPT: growth inhibition of DT40 Tdp1-/-;hTDP1 cells with camptothecin (screen for TDP1 inhibitors). Potency, µM (titrated, usually from 46.2 µM), for the others: at the highest dose activity change, negative = growth inhibition, actives largely listed as inhibitors. chicken DT40 Tdp1-/-;hTDP1 cells + 20 nM CPT, ATP luminescence, 48 h. actives 12% (n = 420,000); note: potency is the fitted concentration of half-maximal effect; nearly all actives have a fitted effect of over 55% in size
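Chicken DT40 Tdp1-/- cells complemented with human TDP1, 400 cells/well, exposed to compounds plus 20 nM camptothecin for at least 48 h at 37 C; viability read as ATP content by CellTiter-Glo luminescence.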
IL-1B inflam inh: inflammasome signaling inhibition, IL-1 beta readout. AID 743279. THP-1 LPS/ATP IL-1B secretion, AlphaLISA, 16 h; stronger effect = lower value. activity change, % at 57.5 µM. actives 4.7% (n = 360,000); in the data active = activity change below about -50%; inconclusive = mostly about -30% to -49%
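Secreted IL-1B measured by AlphaLISA bead assay after 16 h compound exposure of THP-1 cells; compounds (final up to 57.5 uM) added 1 h before LPS (250 ng/mL) and ATP (1.25 mM) stimulation; lower signal means less secretion.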
HT1080 IDH1KD tx: toxicity to HT-1080 IDH1 knockdown cells (counter line); Potency, µM (highest dose often 46.1 µM), for the others: top-dose activity, negative = toxicity, usual class: cytotoxic; actives 2% (n = 360,000); AID 686971; HT-1080 IDH1 knockdown viability, ATP luminescence, 48 h;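 note: potency is the fitted concentration of half-maximal effect; 0% = DMSO wells and -100% = cell-free medium wells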
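Viability of IDH1-knockdown HT-1080 fibrosarcoma cells was assessed by CellTiter-Glo after 48 h at 37 °C with titrated compound; concentration-effect curves were classified by fit quality and response size.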
HT1080-NT tox: kills 2HG-producing HT-1080-NT fibrosarcoma cells | HT-1080-NT fibrosarcoma viability, CellTiter-Glo ATP luminescence, 48 h | Potency, µM (doses to about 46.1 µM), for inactives: top-dose activity, negative = less viability, most hits filed as cytotoxic | actives 1.6% (n = 360,000);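 note: NT is the 2HG producing partner of a matched IDH1 knockdown line; potency is the fitted concentration of half-maximal effect; 0% = DMSO-treated cells and -100% = media-only wells without cells; nearly all actives have a fitted effect of over 55% in size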
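HT-1080-NT fibrosarcoma cells (2HG-overproducing), 750 cells/well in RPMI with 5% FBS, dosed after 2 h and incubated 48 h at 37C. CellTiter-Glo luminescence normalized to DMSO and no-cell wells; concentration-response curves fitted and classed.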
* = called active by the depositor; i = inactive; ? = inconclusive; . = no result given; [ ] = dose if it differs, or a comment. Most compounds without a hit are left out; they make up all but 19% or so of the library. Unless noted, calls come from the whole dose curve; as a rule, active = well fitted curve in the direction sought with a large enough effect; inconclusive = small, poorly fitted or top-dose-only effect, or another doubt; inactive = no such curve, though single readings can be large; an effect the other way counts as inactive or inconclusive. Unless noted, % is set by controls: 0 for no effect and ±100 for the full control effect.

SMILES	DT40 TDP1 no CPT	TDP1 cell CPT	IL-1B inflam inh	HT1080 IDH1KD tx	HT1080-NT tox
Cc1ccc(S(=O)(=O)N(C)CCN(C)S(=O)(=O)c2ccc(C)cc2)cc1	23µM*	?	5	1%	15%
CCCSc1nc2cc(C)c(C)cc2n1CC(C)O (stereo not drawn)	-5%	-3%	7	1%	5%
NC(=O)c1ccc(NC(=O)CCN=C2NS(=O)(=O)c3ccccc32)cc1	-2%	-1%	0	12%	2%
CCOC(=O)c1c(NC(=O)COc2cccc3c2CCN(C)C3=O)sc2c1CCC2	9.2µM*	13µM*	-23	?	?
O=C(NNC(=O)c1cccs1)c1ccncc1	1%	-1%	3	-13%	-8%
CC(=O)Nc1ccc(S(=O)(=O)NC(C)c2nc(-c3ccccc3)no2)cc1 (stereo not drawn)	-8%	-16%	-3	9%	-8%
CC12CCC(=O)N1C(C(=O)Nc1cc(S(=O)(=O)N3CCCCCC3)ccc1OCC(F)(F)F)CS2 (stereo not drawn)	-22%	?	-5	-1%	-11%
CS(=O)(=O)N1CCC(Oc2ccccc2C(=O)NCCCc2cccnc2)CC1	-26%	-27%	11	16%	10%
Oc1ccc(-c2csc(Nc3ccccn3)n2)c(O)c1	?	?	-4	?	?
Cc1ccc(/C=N/N(C)S(=O)(=O)c2ccc(C)cc2)cc1	21µM*	23µM*	-4	-21%	-12%
COc1ccc(NC(=O)C[C@@H]2C(=O)N(Cc3ccccc3)CC2(C)C)cc1	21µM*	-26%	15	0%	3%
CCOC(=O)C1=C(COc2ccc(C)cc2)NC(=O)NC1c1cc(C)ccc1C (stereo not drawn)	12µM*	23µM*	19	10%	12%
CCOC(=O)C1(Cc2ccccc2)CCN(Cc2ccc(COC)o2)CC1	?	12µM*	-10	7%	0%
COc1ccc(C(=O)COC(=O)CN2C(=O)c3ccccc3C2=O)c(OC)c1	-7%	-3%	i	12%	6%
COc1ccc2c(c1)[C@H]1[C@H](CO2)[C@H](c2ccccc2)[C@]2(C)C(=O)Nc3ccc(Cl)cc3C(=O)N12	?	18µM*	-54*	-11%	-8%
CCOc1ccccc1NC(=O)CN1C(=O)COc2ccc(S(=O)(=O)NC3CCCC3)cc21	?	26µM*	.	.	.
Cn1c2ccccc2c2c(C(=O)N3CCN(c4cccc(C(F)(F)F)c4)CC3)cn(C3CCCCC3)c(=O)c21	16µM*	?	.	.	.
CCCN(C(=O)COC(=O)c1[nH]c(C)c(C(=O)OC)c1C)c1c(N)n(Cc2ccccc2)c(=O)[nH]c1=O	-8%	?	6	-14%	-12%
Clc1ccc(OCCOCCNCc2ccccc2)cc1Cl	18µM*	16µM*	-26	-24%	-28%
COc1ccc(-c2nn3c(=O)cc(CN4CCN(C(=O)Nc5cc(C)ccc5C)CC4)nc3s2)cc1	?	-9%	.	.	.
Cc1ccn2cc(-c3ccc(NC(=O)c4ccco4)cc3)nc2c1	?	?	-92*	-3%	4%
Cc1ccc2cc(CCNC(=O)c3ccc(S(=O)(=O)N4CCOCC4)cc3)c(=O)[nH]c2c1	-28%	?	?	8%	6%
Cc1ccc(S(=O)(=O)c2nc(-c3ccccc3)oc2N2CCCC2)cc1	16%	-18%	25	7%	7%
CC(=O)NCCNc1nc2cc(-c3cscc3C)sc2c(=O)n1C	?	-30%	70	-3%	0%
Cc1nc(-c2ccc(NC(=O)c3ccccc3Br)cc2)cs1	-16%	4%	-52*	-10%	-2%
CCc1ccc(S(=O)(=O)c2cn(C)c3ccc(C)cc3c2=O)cc1	-26%	-27%	.	.	.
Cc1ccc2cc(CN(CC3CCCO3)S(=O)(=O)c3ccccc3)c3nnnn3c2c1 (stereo not drawn)	-29%	29µM*	-10	-12%	-5%
